An excerpt weighted towards active compounds, which were near 3.6% of everything screened.
Pf apPOL inh – Pf-apPOL DNA polymerase inhibition; Recombinant Pf-apPOL, molecular beacon fluorescence, 1.5 h; inhibition, % at 10 µM; 210,000 compounds, 0.25% hits
mHTT-CaM PPI inh – disrupts binding of mutant huntingtin to calmodulin | inhibition, % at 15 µM | P42858 | AlphaScreen His-mHTT/GST-CaM binding, luminescence | 190,000 compounds, 3.6% hits | AID 1671202
Hits are given with their value; ! = not confirmed by another sample. Cut-off read from the data, not from the text of the source: active = inhibition above about 50%; inactive = the rest.

Screening Cc1ccc(N2C(=O)CC(N3CCc4ccccc4C3)C2=O)cc1C (stereo not drawn) returned Pf apPOL inh inactive and mHTT-CaM PPI inh inactive.
Screening CCN(CCNC(=O)CN1C(=O)/C(=C/c2ccccc2F)Sc2ccccc21)c1ccccc1 returned Pf apPOL inh inactive and mHTT-CaM PPI inh inactive.
CCCNC(=O)C1CCN(c2nc3ccsc3c(=O)n2-c2cccc(OC)c2)CC1 was read as Pf apPOL inh inactive and mHTT-CaM PPI inh inactive.
For O=C1CC(CNS(=O)(=O)c2ccc3c(c2)OCCO3)CN1c1ccc(Cl)cc1 (stereo not drawn) the results were Pf apPOL inh inactive and mHTT-CaM PPI inh inactive.
N#CC1=C(N)Oc2n[nH]c(-c3ccccn3)c2C1c1cccnc1 (stereo not drawn) was read as Pf apPOL inh inactive and mHTT-CaM PPI inh inactive.
`CSc1ccc(/C=C2\N=C(c3cccc(C)c3)OC2=O)cc1` gave Pf apPOL inh inactive and mHTT-CaM PPI inh inactive.
For O=C1NC(=O)c2cc(-c3ccccc3)ccc21 the results were Pf apPOL inh inactive and mHTT-CaM PPI inh inactive.
Screening CCCn1cc2c3c(cccc31)CN(C(=O)Cc1ccc(OC)cc1)CC2 returned Pf apPOL inh inactive and mHTT-CaM PPI inh 57.2.
For COc1cc(C2C=C(c3cccc(Br)c3)Nc3ncnn32)cc(OC)c1OC (stereo not drawn) the results were Pf apPOL inh inactive and mHTT-CaM PPI inh 100.
O=c1nc(Nc2ccc(OC(F)(F)F)cc2)oc2ccccc12 was read as Pf apPOL inh inactive.
`CCCC1CCC2(CCCN2CCOC(=S)Nc2ccccc2Cl)CC1` (stereo not drawn) gave Pf apPOL inh inactive and mHTT-CaM PPI inh inactive.
Cc1nc(N)sc1-c1csc(Nc2ccccc2)n1 was read as Pf apPOL inh inactive and mHTT-CaM PPI inh 88.8.
`N#CC1=C(N)N(c2cccc(Br)c2)C2=C(C(=O)CCC2)C1c1cccs1` (stereo not drawn) gave Pf apPOL inh inactive and mHTT-CaM PPI inh 68.
CC1CCc2c(sc3nc4c5ccccc5c(NCc5ccco5)nn4c(=O)c23)C1 (stereo not drawn) was read as Pf apPOL inh inactive and mHTT-CaM PPI inh inactive.
For Clc1cccc(Nc2nc3ccccc3nc2C=Cc2cccs2)c1 the results were Pf apPOL inh inactive.
COc1cc(C2NC(=O)NC(C)=C2C(=O)Nc2cccc(Cl)c2)cc(OC)c1OC (stereo not drawn) was read as Pf apPOL inh inactive and mHTT-CaM PPI inh inactive.
For O=C(Nc1nnc(C2CC(=O)N(c3ccc(F)cc3)C2)o1)c1cccc(Cl)c1 (stereo not drawn) the results were Pf apPOL inh inactive and mHTT-CaM PPI inh inactive.
Cc1ccc(NC(=O)c2cc3n(n2)C(C(F)(F)F)CC(c2ccco2)N3)cc1 (stereo not drawn) was read as Pf apPOL inh inactive and mHTT-CaM PPI inh inactive.
`CCC(=O)NC(c1ccccc1)c1cc([N+](=O)[O-])c2cccnc2c1O` (stereo not drawn) gave Pf apPOL inh inactive and mHTT-CaM PPI inh 100.
Screening Oc1ccccc1N=Cc1cc(Br)cc(Br)c1O returned Pf apPOL inh inactive and mHTT-CaM PPI inh 55.
For C=C(C)C1CC=C(CNc2ccc(OC)c(OC)c2)CC1 (stereo not drawn) the results were Pf apPOL inh inactive and mHTT-CaM PPI inh 86.
Screening COc1ccc(C(=O)N2CCC(n3c(-c4ccoc4)nc4cccnc43)C2)cn1 (stereo not drawn) returned Pf apPOL inh inactive and mHTT-CaM PPI inh inactive.
`O=C(Cn1c(-c2ccccc2F)nc2ccccc2c1=O)Nc1ccc(F)cc1F` gave Pf apPOL inh inactive and mHTT-CaM PPI inh inactive.
Screening CN(C)c1cccc(NC(=O)C(c2ccccc2)c2ccccc2)c1 returned Pf apPOL inh inactive and mHTT-CaM PPI inh inactive.
`Cc1ncc(CO)c2cc(-c3nnc(Nc4ccccc4Cl)s3)c(=O)oc12` gave Pf apPOL inh inactive and mHTT-CaM PPI inh inactive.
For N#C/C(=C\c1cc2c(cc1Br)OCO2)c1ccc([N+](=O)[O-])cc1 the results were Pf apPOL inh inactive and mHTT-CaM PPI inh inactive.
For O=C(N1CCN(c2ccc(-c3cccs3)nn2)CC1)C1(c2ccccc2)CCOCC1 the results were Pf apPOL inh inactive and mHTT-CaM PPI inh inactive.
For CCOc1ccc(-c2c(C#N)c(N)n3c(nc4ccccc43)c2C#N)cc1OC the results were Pf apPOL inh inactive and mHTT-CaM PPI inh inactive.
Cc1nn2c(N)cc(-c3ccccc3)nc2c1-c1ccccc1 was read as Pf apPOL inh inactive and mHTT-CaM PPI inh 83.
CC1(C)CC(=O)C2=C(C1)Nc1ccccc1NC2c1ccc(Cl)c(Cl)c1 (stereo not drawn) was read as Pf apPOL inh inactive and mHTT-CaM PPI inh 66.0.
Screening Oc1cccc2ccc(/C=C/c3cc4c(cc3Br)OCO4)nc12 returned Pf apPOL inh inactive and mHTT-CaM PPI inh 72.0.
Screening CSc1nc(N)nc(SC/C=C/c2ccccc2)c1C#N returned Pf apPOL inh inactive and mHTT-CaM PPI inh inactive.
For COc1cccc(C2C=C(c3ccc(Cl)cc3)Nc3ncnn32)c1OC (stereo not drawn) the results were Pf apPOL inh inactive and mHTT-CaM PPI inh 58.

Screening data from PubChem BioAssay.
